Rows were chosen to be rich in hits. Some 4.1% of all compounds tested hit in one or more screens of this group.
MazEF act – MazEF (E. coli) toxin RNase activation; FAM/BHQ RNA-DNA oligo cleavage fluorescence, 5 h; activation, % at 20 µM; 0.32% of 350,000 active; AID 504720; in the data active = activation above about 50%
Target sequence (P0AE70 whole entry, looked up): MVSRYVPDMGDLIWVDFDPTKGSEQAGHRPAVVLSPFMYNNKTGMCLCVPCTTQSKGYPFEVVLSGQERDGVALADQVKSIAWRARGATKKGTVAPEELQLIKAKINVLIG
Anthrax LF prot – blocks Bacillus anthracis lethal factor protease. P15917. multiplex microsphere protease cleavage assay, LF. inhibition, % at 10 µM. 0.12% of 360,000 active. AID 588501; also: plate controls were buffer without enzyme for full effect and enzyme alone for no effect
Autofluor counter – compound fluorescence in toxin protease inhibitor counterscreen. fluorescence intensity (concentration not given with the values). compound autofluorescence counterscreen, microsphere flow cytometry; active compounds read high. 3.1% of 360,000 active; in the data active = fluorescence intensity above about 16000; inconclusive = no clear call, values can overlap the other calls
BoNT F protease – blocks Botulinum neurotoxin F light chain protease. Multiplex microsphere protease cleavage assay, flow cytometry. inhibition, % at 10 µM. 0.22% of 360,000 active. AID 588497; in the data active = inhibition above about 35%, passing the limit was not always enough; inconclusive = no clear call, values can overlap the other calls; also: plate controls were buffer without enzyme for full effect and enzyme alone for no effect
DUSP3 inh – blocks human VHR1 dual specificity phosphatase | P51452 | recombinant VHR phosphatase, pNPP absorbance | inhibition, % at 13.3 µM | 0.52% of 290,000 active; in the data active = inhibition above about 50%
Target sequence (P51452 whole entry, looked up): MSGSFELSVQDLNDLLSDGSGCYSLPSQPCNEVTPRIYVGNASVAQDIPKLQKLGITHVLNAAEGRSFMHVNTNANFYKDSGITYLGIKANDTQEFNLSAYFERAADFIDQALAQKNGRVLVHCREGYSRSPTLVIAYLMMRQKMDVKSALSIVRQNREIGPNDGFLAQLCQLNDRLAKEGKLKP
BoNT-A LC inh2 – BoNT A light chain protease inhibition. 0.17% of 360,000 active. multiplex microsphere protease substrate cleavage, flow cytometry. inhibition, % at 10 µM; also: plate controls were buffer without enzyme for full effect and enzyme alone for no effect
BoNTA LC inh 1 – inhibitors of Botulinum neurotoxin A light chain protease | shares compounds with BoNT F protease | multiplex microsphere protease assay, flow cytometry | inhibition, % at 10 µM | 3% of 720 active; in the data active = inhibition above about 32%
BoNT-F LC CP1 – inhibitors of Botulinum neurotoxin F light chain protease; shares compounds with BoNT F protease; multiplex microsphere protease cleavage assay, flow cytometry; inhibition, % at 10 µM; 720 tested, under 10 active; AID 602140; call rule not given here
Anthrax LF CP1 – inhibitors of Bacillus anthracis lethal factor protease; inhibition, % at 10 µM; 720 tested, under 10 active; multiplex microsphere protease cleavage assay, LF; shares compounds with BoNT F protease; AID 602142; call rule not given here
* = called active by the depositor; ? = inconclusive; / = no result given. Rule as the data show it, unless noted: active = inhibition above about 30%; inconclusive = no clear call, values can overlap the other calls; inactive = below that.

SMILES | MazEF act | Anthrax LF prot | Autofluor counter | BoNT F protease | DUSP3 inh | BoNT-A LC inh2 | BoNTA LC inh 1 | BoNT-F LC CP1 | Anthrax LF CP1
CCn1cc(CNC(=O)c2c(-c3c(Cl)cccc3Cl)noc2C)c(C)n1 | -1 | 2 | 2081 | 35* | -1 | 4 | -1 | -6 | -2
CC1CCCC(N2CCN(C(=O)c3ccccc3F)CC2)C1 (stereo not drawn) | 3 | 38* | 3001 | ? | -35 | 1 | -1 | -5 | 2
COc1cc(-c2nc(-c3cccc(C)c3)no2)cc(OC)c1OC | -12 | 3 | 5619 | 43* | 18 | ? | 0 | -5 | -4
COc1ccc2[nH]c3c(c2c1)CCN1C(=O)C(CC(=O)NC/C=C(\C)CCC=C(C)C)C[C@H](C(=O)N2CCOCC2)[C@@]31CCC1CCCC1 (stereo partly drawn) | 4 | -2 | 2869 | -5 | / | 0 | / | / | /
CC(C)CC(=O)Nc1cc2c3c(c1)CCN3C(=O)CC2 | 3 | -1 | 4562 | -1 | 2 | -1 | / | / | /
Cc1ccccc1S(=O)(=O)Cc1ccc(C(=O)NC2CCCCC2)o1 | 8 | -1 | 5017 | 4 | 7 | 0 | / | / | /
CSc1nc(Oc2ccc(F)cc2F)cc(C(F)(F)F)n1 | 10 | 3 | 3385 | 41* | 41 | 1 | 0 | -8 | -3
COc1ccc(CNS(=O)(=O)c2ccc(OC)cc2)cc1 | 4 | -3 | 2583 | -18 | 12 | -1 | / | / | /
COc1ccc(-c2noc(-c3cc4ccccc4oc3=O)n2)cc1 | / | / | / | / | 14 | / | / | / | /
N=c1sc2ccccc2n1-c1ccccc1 | 10 | 27 | 10239 | 20 | 21 | 32* | 2 | 0 | 2
CC1CCN(C2CCN(C(=O)c3ccccc3F)CC2)CC1 | 5 | / | / | / | 24 | / | / | / | /
CC(C)N(Cc1ccccc1)C(=O)CC(=O)N(Cc1ccccc1)C(C)C | -12 | 12 | 5070 | 36* | 2 | 9 | 0 | -4 | -2
O=[N+]([O-])c1ccc(N2N=C(c3ccco3)CC2c2ccccc2)cc1 (stereo not drawn) | -22 | 23 | 4856 | -30 | 3 | 32* | 9 | -4 | 1
COc1ccc(NS(=O)(=O)c2cccc(C(=O)Nc3cccc(C(=O)O)c3)c2)cc1 | -2 | -10 | 4059 | ? | -23 | -2 | 1 | 15 | -4
CC(=O)NCCNC(=O)Cn1nnc(-c2ccccc2)c1COc1ccc2ccccc2c1 | / | -2 | 3802 | -2 | / | 0 | / | / | /
CCN(C(=O)c1cc2ccccc2oc1=O)c1ccccc1 | 0 | 8 | ? | -4 | 24 | 1 | / | / | /
COC(=O)c1ccc(NC(=O)CSCc2ccccc2)cc1 | 2 | 1 | 2728 | -3 | 26 | 1 | / | / | /
CCCS(=O)(=O)NCc1ccc2c(c1)cc(C)n2C | -21 | 3 | ? | -41 | 22 | 69* | 1 | -14 | -2
COCCCn1c(=N)c(C(N)=S)cc2c(=O)n3cccc(C)c3nc21 | 4 | -22 | 3064 | -61 | / | 12 | / | / | /
CCOc1ccccc1N1CCN(C(=O)c2ccccc2)CC1 | -3 | -1 | 8323 | 0 | 10 | 0 | / | / | /
CCNC(=O)C1CCCN(C(=O)c2ccc3c(c2)OCO3)CC1 (stereo not drawn) | / | -6 | 3567 | -5 | / | 0 | / | / | /
Cn1cnnc1SCC(=O)Nc1ccc(S(N)(=O)=O)cc1 | 10 | 34* | 2989 | 37* | 18 | 1 | -1 | 0 | 0
CCOCCOC(=O)Cn1cnc2scc(-c3ccc(C)cc3)c2c1=O | -4 | 19 | 3200 | ? | 12 | -2 | / | / | /
COC(=O)C1Cc2ccccc2CN1S(=O)(=O)c1ccc(C)cc1 (stereo not drawn) | -2 | -7 | 3884 | 36* | 5 | 1 | 1 | 4 | -3
Cc1cc(=O)oc2cc(O)cc(O)c12 | -8 | -7 | 5129 | -1 | / | 0 | / | / | /
SMILES | MazEF act | Anthrax LF prot | Autofluor counter | BoNT F protease | DUSP3 inh | BoNT-A LC inh2 | BoNTA LC inh 1 | BoNT-F LC CP1 | Anthrax LF CP1
CCCS(=O)(=O)NC(=O)C1(C)CCN(C(=O)c2ccc3ccccc3c2)C1 (stereo not drawn) | / | -4 | 3069 | -6 | / | 0 | / | / | /
CCC(C)c1cc(S(=O)(=O)N2CCOCC2)ccc1OC (stereo not drawn) | 2 | 2 | 3252 | 44* | -10 | 2 | -1 | -4 | -3
COc1ccc(CC(=O)NCc2ccc3c(c2)cc(C)n3C)cc1 | -29 | -15 | 1840 | -53 | 19 | 91* | 1 | -5 | -3
Cc1ccc2nc3c(c(C(=O)O)c2c1)CCC3 | 3 | -2 | 9591 | -4 | 21 | -1 | / | / | /
NC(=O)Cn1nc(-c2ccccc2)nc1-c1ccccc1 | 0 | 31* | 4464 | ? | / | -2 | -2 | -6 | 4
O=C(N/N=C/c1ccncc1)c1cccs1 | 6 | 24 | 3837 | -19 | 30 | -3 | / | / | /
Oc1ccc2c(c1)C1CCCC1(N1CCOCC1)O2 (stereo not drawn) | 9 | 1 | 3915 | 1 | -5 | 1 | / | / | /
COc1ccc(C(=O)NCCn2ccc3ccccc32)cc1 | -2 | 36* | 9335 | 11 | -9 | 53* | 2 | 13 | 1
CS(=O)(=O)N1Cc2cc(C(=O)NCC3CC3)nc(-c3cccc(-c4cccnc4)c3)c2[C@H]1CCO | / | 4 | 6108 | 2 | / | 1 | / | / | /
CCOc1ccc(OCCOCCNCCOC)cc1 | -1 | 1 | 2724 | 41* | -5 | 4 | 0 | 5 | -2
COc1ccc(OC)c(S(=O)(=O)N2CCN(CC(O)COc3ccc(C#N)cc3)CC2)c1 (stereo not drawn) | -12 | -6 | 3657 | 13 | 6 | -3 | / | / | /
COCCN(CC(=O)Nc1cccc(C)c1C)C(=O)Cc1sc(C)nc1-c1ccc(F)cc1 | 2 | 1 | 2835 | -2 | / | 3 | / | / | /
COc1ccc(-c2[nH][nH]c(=O)c2NC(=O)c2ccccc2Br)cc1 | / | 9 | 4018 | 4 | / | 0 | / | / | /
COc1ccc(Cc2c(-c3ccccc3)nc3cc(C)c(Br)c(C)n23)c(C)c1 | / | 0 | 6172 | -13 | / | 0 | / | / | /
N#Cc1ccccc1S(=O)(=O)N1CCN(C(=O)c2cc3c(s2)CCC3)CC1 | -5 | -1 | ? | 7 | / | 4 | / | / | /
CCN(CC)S(=O)(=O)c1cccc(NC(=O)COC(=O)c2ccc(Br)o2)c1 | 1 | 1 | 3342 | -4 | -10 | 0 | / | / | /
COc1ccc(C(=O)Nc2ccc3c(c2)nc2n3CCSC2)cc1 | 3 | 2 | 4353 | 38* | 3 | 7 | 0 | -1 | -5

From PubChem BioAssay
